Results on twelve compounds are retold here after PubChem BioAssay (NCATS).

Records with an inconclusive call do not appear. Unmarked numbers belong to inactive results. The source made the active and inactive calls. The call rests on the fitted dose curve; in most records, active means well fitted inhibition curve with a large enough effect; inconclusive means small, poorly fitted or top-dose-only effect; inactive means flat fitted curve, though single readings scatter.
On the % scale 0 is the no-effect control and ±100 the full control effect.

Sequence of Calcium and integrin-binding protein 1 (Homo sapiens) (Q99828 whole entry, looked up): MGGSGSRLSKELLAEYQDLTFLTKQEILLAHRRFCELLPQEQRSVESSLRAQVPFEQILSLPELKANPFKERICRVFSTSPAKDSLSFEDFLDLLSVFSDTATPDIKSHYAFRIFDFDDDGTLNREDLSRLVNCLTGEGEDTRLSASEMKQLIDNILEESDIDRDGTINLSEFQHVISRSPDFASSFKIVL

The first assay has as its target Calcium and integrin-binding protein 1 (Homo sapiens) (UniProt Q99828). Description: Primary qHTS for Identification of Calcium Integrin Binding Protein 1 (CIB1) Competitor (AID 1508620). Further: top concentration of the series differs between compounds. The settings on record: CIB1-GST / FITC-alphaIIb peptide fluorescence polarization; series mostly up to 57.7 µM; activity change, negative = inhibition: at the top concentration. Put shortly: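 Fluorescence polarization competition: GST-tagged CIB1 (1 uM final) preincubated with compound 15 min at room temperature, then FITC-labelled alphaIIb peptide (100 nM final) added. After 15 min at room temperature, polarization read at Ex 480/Em 540.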
On to `CC12CC(O)C(O)C=C1c1cc(O)cc(O)c1C(=O)O2` (configuration not stated), for which the “activity change, negative = inhibition” value was -8.25% [at 114 µM].

For the compound `CC1(C)CC[C@]2(C(=O)O[C@@H]3O[C@H](CO)[C@@H](O)[C@H](O)[C@H]3O)CC[C@]3(C)C(=CCC4[C@@]5(C)C[C@H](O)[C@H](O[C@@H]6O[C@H](C(=O)O)[C@@H](O)[C@H](O)[C@H]6O)[C@@](C)(CO)C5CC[C@]43C)C2C1` (some centres not stated), the activity change, negative = inhibition is 0.901% [at 12.4 µM].

Take `CC(=O)/C=C/C1(O)C(C)=CC(=O)CC1(C)C` (configuration not stated): the “activity change, negative = inhibition” value was -2.67% [at 114 µM].

For `COc1cc([C@H]2OC[C@](O)(Cc3ccc(O[C@@H]4O[C@H](CO)[C@@H](O)[C@H](O)[C@H]4O)c(OC)c3)[C@@H]2CO)ccc1O`, the “activity change, negative = inhibition” value was -1.03%.

Test system in a further assay: not listed separately
Description: Primary qHTS for inhibitors of nuclear receptor binding SET domain protein 2 (NSD2) in an isogenic RCH-ACV NSD2 p.E1099K mutant (9B) (AID 1645876). Further: nearly all actives have a fitted effect of over 70% in size. The settings on record: RCH-ACV (leukaemia line) NSD2 E1099K (9B) viability, CellTiter-Glo, 72 h; series mostly up to 44.9 µM; activity change, negative = viability loss: at the top concentration.
As to `COc1cc(C2CC(=O)Nc3c2cc(Br)c2ccccc32)cc(OC)c1OC` (configuration not stated), the “activity change, negative = viability loss” value was 1.81%.

As to `CCC(C)/C=C(C)/C=C/C1=CC2=C(Cl)C(=O)C(C)(OC(C)=O)C(=O)C2=CN1C(CCC(=O)O)C(=O)O` (configuration not stated), the “activity change, negative = viability loss” value is -2.1% [at 17.3 µM].

Consider `CC(=O)/C=C/C1C(C)CC(O[C@@H]2O[C@H](CO)[C@@H](O)[C@H](O)[C@H]2O)CC1(C)C` (some centres not stated), for which the compound was called inactive.

In the case of `CC12CC(c3ccoc3)OC(=O)C1CCC1(C)C2CCC(O)C1(C)O` (configuration not stated), the “activity change, negative = viability loss” value was -11.8%.

`C/C(=C\C1CCC(C)C2CCC3(C)OC123)C(=O)O` (configuration not stated): the “activity change, negative = viability loss” value is 2.16%.

As for `NC1Nc2ccccc2C1(N)CC1NC(=O)C(Cc2ccccc2)NC(=O)C(Cc2ccccc2)NC1=O` (configuration not stated), the “activity change, negative = viability loss” value is -13% [at 17.3 µM].

Regarding `O=C(/C=C/c1ccc(O)c(O)c1)O[C@@H]1[C@@H](O)[C@H](OC2CCCCC2O)O[C@H](CO)[C@H]1O` (some centres not stated), the “outcome” value is “inactive [at 17.3 µM]”.

Take `C=C1C(=O)OC[C@H]2C(C(=O)O)=CC3CC(C)(C)C[C@@]132` (some centres not stated): the “activity change, negative = viability loss” value was 1.05%.
